About 83,000 compounds went through this panel and 20% of them were active in at least one assay; those are over-represented in the sample as a whole.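 Cells were grown in 96-well plates and exposed to the test compound at a single concentration for 48 hours; results are reported as percent growth, with values below 10 considered active.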 A number with no mark means an inactive call. The source made the active and inactive calls.

Test systems include NCI-H23 lung; NCI-H226 lung; NCI-H322M lung; HOP-62 NSCLC; NCI-H460 lung; HOP-92 NSCLC; NCI-H522 lung; A549/ATCC NSCLC; 786-0 renal; COLO 205 colon.
What all share (experiment): NCI-60 one-dose screen, 48 h (100 = growth as untreated, 0 = no growth, -100 = all killed)
Holding throughout (details): 10 µM unless noted

Consider `O=C(CCCCCCCCC(=O)Nc1cccc(C2=NCCN2)c1)Nc1cccc(C2=NCCN2)c1`, for which the growth in the test on NCI-H23 lung was 75.8%; with NCI-H226 lung it was 101%; in the test on NCI-H322M lung, 105%; with HOP-62 NSCLC, 102%; with NCI-H460 lung it was 93.6%; with HOP-92 NSCLC, 90.5%. Further, the growth with NCI-H522 lung was 70.3%; in the test on A549/ATCC NSCLC, 96.6%; with 786-0 renal, 100%; in the test on COLO 205 colon, 92.2%.

As for `NC(=N\N=C\c1ccccc1O)/C(N)=N/N=C/c1ccccc1O`, the growth in the test with NCI-H23 lung is 90.9%; in the test with NCI-H226 lung, 96%; in the test on NCI-H322M lung it was 80.5%; in the test with HOP-62 NSCLC, 84.5%; in the test on NCI-H460 lung it was 70.1%; in the test with HOP-92 NSCLC it was 76.2%. Further, the growth in the test on NCI-H522 lung was 63.5%; in the test with A549/ATCC NSCLC it was 73.6%; with 786-0 renal it was 85.2%; with COLO 205 colon it was 97.1%.

Take `Cc1nc(C)c(C)nc1C`: the growth was 102% in the test with NCI-H23 lung; 104% in the test with NCI-H226 lung; 103% in the test on NCI-H322M lung; 100% in the test with HOP-62 NSCLC; 109% in the test on NCI-H460 lung; 103% in the test on HOP-92 NSCLC. In addition, the growth in the test with NCI-H522 lung is 84.6%; with A549/ATCC NSCLC, 86.6%; with 786-0 renal, 96.9%; in the test with COLO 205 colon, 119%.

For the compound `COc1cc2cc(c1Cl)N(C)C(=O)C[C@H](OC(=O)[C@H](C)N(C)C(=O)CCS)C[C@]1(C)O[C@H]1[C@H](C)[C@@H]1C[C@@](O)(NC(=O)O1)[C@H](OC)/C=C/C=C(\C)C2`, the growth was 23.2% with NCI-H23 lung; 69.5% in the test with NCI-H226 lung; 42.8% in the test on NCI-H322M lung; 18.3% in the test with HOP-62 NSCLC; 7.39% (active) with NCI-H460 lung; 4.28% (active) with HOP-92 NSCLC. For the same compound, the growth is -31.2% (active) with NCI-H522 lung, 16.3% in the test with A549/ATCC NSCLC, 13.8% in the test with 786-0 renal and -65.7% (active) in the test with COLO 205 colon.

For `COc1ccc2c(c1)OC13Oc4cc(OC)ccc4C=C1CCCCC3=C2`, the growth in the test on NCI-H23 lung was 91.6%; with NCI-H226 lung it was 88.4%; in the test on NCI-H322M lung, 105%; in the test on HOP-62 NSCLC it was 99.3%; in the test on NCI-H460 lung, 94.4%; in the test on HOP-92 NSCLC, 80.7%. Further, the growth in the test on NCI-H522 lung is 66.2%; with A549/ATCC NSCLC, 73.8%; in the test on 786-0 renal, 87.2%; in the test with COLO 205 colon, 101%.

`Cc1ccc(SC2c3ccc(C)cc3Oc3nc(N)c(C#N)c(N)c32)cc1` (stereo not given): the growth was 82.8% in the test on NCI-H23 lung; 92.8% with NCI-H226 lung; 104% with NCI-H322M lung; 89.8% with HOP-62 NSCLC; 101% in the test with NCI-H460 lung; 66.6% with HOP-92 NSCLC. Moreover, the growth with NCI-H522 lung is -53.4% (active); in the test with A549/ATCC NSCLC, 101%; with 786-0 renal it was 91.4%; with COLO 205 colon, 62.8%.

Consider `COc1cccc(C(=O)OCCn2nc3c4c(cccc42)C(=O)c2ccccc2-3)c1O`, for which the growth in the test with NCI-H23 lung was 44.2%; in the test on NCI-H226 lung, 79.9%; with NCI-H322M lung it was 53.8%; with HOP-62 NSCLC it was 39.5%; in the test on NCI-H460 lung, 28.2%; in the test with HOP-92 NSCLC, 62.1%. Further, the growth in the test on NCI-H522 lung is 24.8%; in the test with A549/ATCC NSCLC it was 67.4%; with 786-0 renal, 72.3%; in the test with COLO 205 colon it was 107%.

As for `CCOC(=O)c1c(C)nc2c(c1N)/C(=C/c1ccccn1)C(=O)N2Cc1ccccc1`, the growth was 23.6% in the test on NCI-H23 lung; 44.4% in the test on NCI-H226 lung; 62.7% in the test with NCI-H322M lung; -8.66% (active) with HOP-62 NSCLC; 4.8% (active) in the test with NCI-H460 lung; 30.5% with HOP-92 NSCLC. For the same compound, the growth is 0.177% (active) in the test with NCI-H522 lung, 44.6% in the test with A549/ATCC NSCLC, -64.8% (active) in the test on 786-0 renal and -42.7% (active) in the test with COLO 205 colon.

For the compound `COc1cc(C2=NN(C(C)=O)C(c3cccc(Nc4ccnc5cc(C(F)(F)F)ccc45)c3)C2)cc(OC)c1OC` (stereo not given), the growth in the test on NCI-H23 lung was 62.8%; in the test on NCI-H226 lung it was 66.5%; in the test with NCI-H322M lung it was 68.3%; with HOP-62 NSCLC it was 63.9%; in the test on NCI-H460 lung, 57.6%; in the test on HOP-92 NSCLC it was 25.3%. The growth in the test on NCI-H522 lung was 55.7%; in the test on A549/ATCC NSCLC, 53.1%; with 786-0 renal it was 58.8%; in the test on COLO 205 colon it was 50.3%.

`COc1ccc(N(C)c2nc(Cl)nc3ccn(C)c23)cc1`: the growth in the test on NCI-H23 lung is 27%; with NCI-H226 lung it was 30.3%; in the test on NCI-H322M lung it was 49%; in the test on HOP-62 NSCLC it was 17.7%; in the test with NCI-H460 lung, 2.4% (active); in the test with HOP-92 NSCLC, 5.65% (active). Moreover, the growth with NCI-H522 lung was -36% (active); in the test with A549/ATCC NSCLC, 10.7%; in the test with 786-0 renal, 12.6%; in the test on COLO 205 colon, -71.1% (active).

Turning to `C#C[C@@]1(O)[C@@H](CO)O[C@@H](n2cc(Cl)c3c(N)ccnc32)[C@@H]1O`, the growth is 71.9% in the test on NCI-H23 lung; 96.7% in the test with NCI-H226 lung; 74.6% in the test on NCI-H322M lung; 120% in the test on HOP-62 NSCLC; 25.1% with NCI-H460 lung; 48.2% with HOP-92 NSCLC. The growth was 75.1% with NCI-H522 lung, 67% with A549/ATCC NSCLC, 81.2% in the test with 786-0 renal and 63.4% in the test with COLO 205 colon.

Turning to `NC(=O)c1ccc2nc3c(n2c1)C(=O)C(=O)c1ccccc1-3`, the growth in the test on NCI-H23 lung is -38.3% (active); in the test on NCI-H226 lung, -49.7% (active); in the test with NCI-H322M lung it was -98.2% (active); in the test with HOP-62 NSCLC, -87.8% (active); with NCI-H460 lung, -50.7% (active); in the test on HOP-92 NSCLC it was -80.9% (active). In addition, the growth was -48.9% (active) with NCI-H522 lung, -43.1% (active) in the test on A549/ATCC NSCLC, -99.4% (active) in the test on 786-0 renal and -69% (active) in the test on COLO 205 colon.

Consider `COc1cc(C)ccc1Oc1nc(Nc2ccc(N3CCOCC3)cc2)ncc1N=Cc1cc(C(F)(F)F)cc(C(F)(F)F)c1`, for which the growth in the test on NCI-H23 lung was 70.4%; in the test with NCI-H226 lung it was 55.4%; in the test on NCI-H322M lung, 79.7%; with HOP-62 NSCLC, 61.1%; with NCI-H460 lung, 44.6%; in the test on HOP-92 NSCLC, 67.8%. Besides, the growth with NCI-H522 lung was 27.3%; in the test on A549/ATCC NSCLC it was 70%; with 786-0 renal, 76.6%; in the test with COLO 205 colon, 68.3%.

Regarding `CCSc1nc(Cl)c(C#N)c(-c2ccc(F)cc2)n1`, the growth in the test with NCI-H23 lung was 95.6%; in the test with NCI-H226 lung, 94.3%; with NCI-H322M lung, 92%; in the test on HOP-62 NSCLC it was 106%; with NCI-H460 lung, 103%; with HOP-92 NSCLC, 99%. In addition, the growth in the test on NCI-H522 lung was 92.8%; with A549/ATCC NSCLC it was 87.3%; in the test with 786-0 renal it was 98.9%; with COLO 205 colon, 106%.

As for `CCCn1cc(/C=N\N=C2\C(=O)Nc3ccc(C)cc32)c2ccccc21`, the growth in the test on NCI-H23 lung was 48%; with NCI-H226 lung, 92%; with NCI-H322M lung, 47.8%; with HOP-62 NSCLC it was 75.3%; in the test with NCI-H460 lung, 32.1%; in the test on HOP-92 NSCLC it was 37.4%. The growth was 13.8% with NCI-H522 lung, 63.9% in the test with A549/ATCC NSCLC, 64.5% in the test with 786-0 renal and -16.2% (active) with COLO 205 colon.

The values above are taken from PubChem BioAssay (NCI).
